The values below come from PubChem BioAssay.

Active and inactive are the calls of the source.

The nature of assay [1]: optical density shifts of acrAB sulA E. coli – strain DRC41, OD650, 48 h, E. coli filamentation inducer project, primary screen (AID 1152).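 Further: E. coli MC1000 strain DRC41 lacking acrAB efflux pump and sulA.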 The conditions noted are these: higher = more signal, called active from +8 up or from −8 down.
Assay [2] in a line: probe aLefty1 binding on compound microarray – biochemical, small-molecule microarray, 635/667 nm fluorescence, primary screen (AID 1153).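 Further: score merges spot fluorescence with signal-to-noise ratio from the scanned slide images.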 The conditions noted are these: higher = more signal.
The nature of assay [3]: plasmodial surface anion channel blockers, osmotic lysis – cell-based, P. falciparum Indochina, OD700, 1 h, primary screen (AID 1154). The conditions noted are these: P. falciparum Indochina infected RBC osmotic lysis, higher = more signal, called active from +8 up or from −8 down.
Assay [4] in a line: plasmodial surface anion channel blockers, osmotic lysis – cell-based, P. falciparum Indochina, OD700, 2 h, primary screen (AID 1155).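 Further: lysis reports solute entry through the parasite surface anion channel PSAC.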 The conditions noted are these: P. falciparum Indochina infected erythrocytes, higher = more signal, called active from +8 up or from −8 down.
The nature of assay [5]: changes in parasitized red cell lysis, either direction – P. falciparum Indochina, OD700, 3 h, PSAC antagonist project, primary screen (AID 1156). The conditions noted are these: P. falciparum-infected erythrocytes, osmotic lysis, higher = more signal, called active from +8 up or from −8 down.
Assay [6] is described as follows: plasmodial surface anion channel blockers, osmotic lysis – cell-based, P. falciparum Indochina, OD700, 18 h, primary screen (AID 1157). The conditions noted are these: P. falciparum Indochina infected erythrocytes, osmotic lysis OD700, 18 h; higher = more signal, called active from +8 up or from −8 down.
A short description of assay [7]: S6 kinase pathway phospho-S6 level changes – cell-based, A549, cytoblot, luminescence, serum-stimulated, primary screen (AID 1158).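 Further: serum-stimulated A549 lung adenocarcinoma cells; signal is phosphorylated S6 detected by cytoblot immunostaining with HRP secondary.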 The conditions noted are these: 5 h, higher = more signal.
In assay [8] the target is NADPH oxidase 2 (Homo sapiens) (UniProt P04839). Put plainly: compounds shifting NOX2 Amplex Red fluorescence – cell-based, HEK293-NOX2, PMA-stimulated, NOX inhibitor project, primary screen (AID 1159). Further: test concentration not given here. The conditions noted are these: 45 min, higher = more signal, called active from +8 up or from −8 down.
Assay [9] deals with NADPH oxidase 4 (Homo sapiens) (UniProt Q9NPH5). The assay can be described thus: compounds shifting NOX4 Amplex Red fluorescence – cell-based, HEK293-NOX4, tetracycline-induced, NOX inhibitor project, primary screen (AID 1160). The settings on record: HEK293-NOX4, Amplex Red H2O2 fluorescence, 45 min; higher = more signal, called active from +8 up or from −8 down.
Assay [10] deals with NADPH oxidase 5 (Homo sapiens) (UniProt Q96PH1). The assay can be described thus: compounds shifting NOX5 Amplex Red fluorescence – cell-based, HEK293-NOX5, NOX inhibitor project, primary screen (AID 1161). The settings on record: HEK293-NOX5, ionomycin, 45 min, higher = more signal.
Assay [11] in a line: compound effects on lung adenocarcinoma cell viability – A549, calcein-AM fluorescence, 48 h, basal, profiling panel (AID 1162). Further: test concentration not given here. The conditions noted are these: higher = more signal.
Assay [12] in a line: compound effects on differentiated 3T3-L1 adipocyte viability – cell-based, 3T3-L1 adipocytes, calcein-AM fluorescence, 48 h, basal, profiling panel (AID 1163). Further: test concentration not given here. The conditions noted are these: 3T3-L1 adipocytes viability, higher = more signal.
Assay [13] in a line: compound effects on hepatocellular carcinoma cell viability – HepG2, calcein-AM fluorescence, 48 h, basal, profiling panel (AID 1164). Further: test concentration not given here. The conditions noted are these: higher = more signal.
A short description of assay [14]: compound effects on multiple myeloma cell viability – MM1S, calcein-AM fluorescence, 48 h, basal, profiling panel (AID 1165).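 Further: viability of MM1S multiple myeloma cells under basal unstimulated conditions; test concentration not given here.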 The settings on record: higher = more signal.
The nature of assay [15]: calcein-AM signal in unstimulated myeloma cells – cell-based, calcein-AM fluorescence, 48 h, PK04 Diversity Set, profiling panel (AID 1166).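 Further: cells grown under basal conditions without added stimulus; test concentration not given here.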 The conditions noted are these: RPMI8226 myeloma viability, higher = more signal.
A short description of assay [16]: JC-1 mitochondrial signal, unstimulated HepG2 cells – cell-based, JC-1 fluorescence, 24 h, 100 nL compound, profiling panel (AID 1167). Further: test concentration not given here. The conditions noted are these: HepG2 mitochondrial potential, higher = more signal.
Assay [17] is described as follows: JC-1 mitochondrial signal, unstimulated adipocytes – cell-based, JC-1 fluorescence, 3T3-L1 adipocytes, 24 h, 100 nL compound, profiling panel (AID 1168). Further: test concentration not given here. The settings on record: JC-1 mitochondrial fluorescence, higher = more signal, called active from +8 up or from −8 down.
Assay [18] is described as follows: JC-1 mitochondrial signal, unstimulated myeloma cells – cell-based, JC-1 fluorescence, RPMI8226, 24 h, 100 nL compound, profiling panel (AID 1169). Further: test concentration not given here. The conditions noted are these: JC-1 mitochondrial potential fluorescence, higher = more signal.
The nature of assay [19]: JC-1 mitochondrial signal, unstimulated MM1S myeloma – cell-based, JC-1 fluorescence, 24 h, 100 nL compound, profiling panel (AID 1170). Further: test concentration not given here. The settings on record: MM1S mitochondrial potential, higher = more signal.
Assay [20] is described as follows: resazurin metabolic signal in A549 cells – cell-based, resazurin fluorescence, 24 h, PK04 Diversity Set, profiling panel (AID 1171). Further: test concentration not given here. The conditions noted are these: A549 viability, higher = more signal, called active from +8 up or from −8 down. Background: Resazurin is reduced to fluorescent resorufin, in cell work by metabolically active cells.

Sequence of NADPH oxidase 2 (Homo sapiens) (P04839 whole entry, looked up): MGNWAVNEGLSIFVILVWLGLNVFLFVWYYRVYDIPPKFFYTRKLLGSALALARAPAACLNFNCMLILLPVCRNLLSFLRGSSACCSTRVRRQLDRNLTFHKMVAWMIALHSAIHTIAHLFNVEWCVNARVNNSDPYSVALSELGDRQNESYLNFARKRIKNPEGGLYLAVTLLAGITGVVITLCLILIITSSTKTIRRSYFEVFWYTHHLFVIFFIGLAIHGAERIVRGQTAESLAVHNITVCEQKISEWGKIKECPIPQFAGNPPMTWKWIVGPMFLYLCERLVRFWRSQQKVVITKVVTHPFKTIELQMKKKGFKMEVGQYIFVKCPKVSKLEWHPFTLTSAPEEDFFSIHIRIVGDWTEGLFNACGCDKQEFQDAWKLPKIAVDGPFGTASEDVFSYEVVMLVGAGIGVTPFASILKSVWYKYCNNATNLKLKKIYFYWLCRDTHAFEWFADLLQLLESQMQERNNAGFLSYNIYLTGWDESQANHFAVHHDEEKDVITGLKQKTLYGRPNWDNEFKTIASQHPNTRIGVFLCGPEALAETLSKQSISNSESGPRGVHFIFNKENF
Sequence of NADPH oxidase 4 (Homo sapiens) (Q9NPH5 whole entry, looked up): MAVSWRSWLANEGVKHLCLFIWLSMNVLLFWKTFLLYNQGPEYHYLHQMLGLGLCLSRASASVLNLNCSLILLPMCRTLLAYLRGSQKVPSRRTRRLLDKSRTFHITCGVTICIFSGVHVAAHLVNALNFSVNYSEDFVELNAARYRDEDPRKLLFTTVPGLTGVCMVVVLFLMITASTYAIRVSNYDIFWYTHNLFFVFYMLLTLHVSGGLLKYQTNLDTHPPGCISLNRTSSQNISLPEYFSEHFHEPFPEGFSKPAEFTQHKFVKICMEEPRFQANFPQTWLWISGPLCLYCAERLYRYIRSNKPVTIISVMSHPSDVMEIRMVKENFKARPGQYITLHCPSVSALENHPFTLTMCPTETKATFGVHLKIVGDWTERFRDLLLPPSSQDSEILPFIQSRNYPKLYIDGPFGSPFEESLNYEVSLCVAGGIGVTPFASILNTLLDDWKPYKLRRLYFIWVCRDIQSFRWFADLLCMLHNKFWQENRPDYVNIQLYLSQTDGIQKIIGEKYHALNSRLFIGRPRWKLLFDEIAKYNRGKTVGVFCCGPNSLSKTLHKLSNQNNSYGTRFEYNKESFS
Sequence of NADPH oxidase 5 (Homo sapiens) (Q96PH1 whole entry, looked up): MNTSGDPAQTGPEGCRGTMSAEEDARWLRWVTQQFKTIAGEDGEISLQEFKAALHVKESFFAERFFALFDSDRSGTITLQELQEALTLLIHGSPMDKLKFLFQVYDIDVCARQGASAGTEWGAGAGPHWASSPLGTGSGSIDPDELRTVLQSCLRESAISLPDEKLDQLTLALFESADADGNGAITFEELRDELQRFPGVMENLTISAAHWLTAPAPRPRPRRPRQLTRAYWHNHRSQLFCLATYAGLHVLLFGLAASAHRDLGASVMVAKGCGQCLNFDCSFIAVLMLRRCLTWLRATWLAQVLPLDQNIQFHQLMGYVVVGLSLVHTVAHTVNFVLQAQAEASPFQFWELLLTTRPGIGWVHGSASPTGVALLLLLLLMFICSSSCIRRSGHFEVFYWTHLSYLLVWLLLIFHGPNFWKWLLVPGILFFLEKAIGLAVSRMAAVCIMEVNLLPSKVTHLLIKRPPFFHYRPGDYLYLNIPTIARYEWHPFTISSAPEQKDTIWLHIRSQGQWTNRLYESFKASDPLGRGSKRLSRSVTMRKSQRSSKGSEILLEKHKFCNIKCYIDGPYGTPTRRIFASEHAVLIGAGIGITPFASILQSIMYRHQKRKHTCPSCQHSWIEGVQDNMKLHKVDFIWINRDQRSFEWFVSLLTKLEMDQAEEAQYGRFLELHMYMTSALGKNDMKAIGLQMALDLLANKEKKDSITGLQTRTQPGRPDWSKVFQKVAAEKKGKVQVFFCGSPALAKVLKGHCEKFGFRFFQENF

Consider `CCCCC(=C=CC[C@H](O)c1ccccc1OCCO)C[C@H](O)COCc1ccccc1`, for which the z-score in assay [1] was -0.16 (inactive); in assay [3], 12 (active); in [4] it was 1.72 (inactive); in assay [5] it was 0.725 (inactive); in [6] it was 0.921 (inactive); in assay [7], -0.424. Further, the z-score was -1.02 (inactive) in assay [8]; -1.37 (inactive) in assay [9]; -2.05 in assay [10]; 0.395 in assay [11]; 0.0907 in assay [12]; 0.514 in [13]. Moreover, the z-score in [14] was -2.92; in assay [15], -1.29; in assay [16] it was -0.0498; in [17], -0.643 (inactive); in assay [18] it was -0.621; in [19], -0.611. Further, the z-score in [20] is 0.189 (inactive). Further, the composite z-score in [2] is -0.0544.

As to `COCCCNC(=O)[C@]1(Cc2ccccc2)N=C(c2ccc(OCCCO)cc2)O[C@@H]1c1ccccc1`, the z-score was -1.43 (inactive) in assay [1]; 26.9 (active) in assay [3]; 18.6 (active) in assay [4]; 0.972 (inactive) in [5]; 2.34 (inactive) in assay [6]; -0.612 in assay [7]. For the same molecule, the z-score in [8] was -1.04 (inactive); in assay [9], 0.654 (inactive); in [10], 1.1; in assay [11] it was -0.2; in [12], 0.346; in [13], 0.0484. The z-score in assay [14] is -2.27; in assay [15] it was -0.701; in assay [16], -0.175; in assay [17] it was 0.492 (inactive); in assay [18], -0.286; in [19] it was -0.498. For the same molecule, the z-score in assay [20] is 2.67 (inactive). The composite z-score in assay [2] stood at 0.301.

Consider `CCCCc1nc2c(c3c1C[C@H](C)OC3)CN(CCC(C)C)CC2`, for which the z-score in assay [1] is -0.192 (inactive); in assay [3] it was 1.35 (inactive); in assay [4], 0.977 (inactive); in [5], 0.816 (inactive); in assay [6], 0.589 (inactive); in [7], 0.171. The z-score in assay [8] is 0.35 (inactive); in [9], 0.315 (inactive); in assay [10] it was 0.776; in [11], 1.25; in assay [12], -0.11; in assay [13], 0.597. Also, the z-score is 0.411 in [14]; -1.35 in assay [15]; 2.01 in assay [16]; -0.836 (inactive) in [17]; -0.0883 in assay [18]; 0.301 in assay [19]. The z-score in assay [20] was 0.6 (inactive). For the same molecule, in [2], the composite z-score is -0.106.

Turning to `COc1ccc(O[C@H]2C=C[C@@H](c3ccccc3)O[C@@H]2COC(=O)CCC(C)=NOC[C@@H](C)[C@H](OCc2ccccc2)C(C)C)cc1`, the z-score in assay [1] was -0.72 (inactive); in [3], 0.857 (inactive); in assay [4], 0.55 (inactive); in assay [5], 0.607 (inactive); in [6] it was 0.294 (inactive); in assay [7], -0.656. Further, the z-score was 0.796 (inactive) in assay [8]; 0.478 (inactive) in assay [9]; 0.329 in assay [10]; -0.0801 in [11]; 0.13 in [12]; -0.442 in [13]. Further, the z-score in assay [14] is -0.0358; in assay [15] it was -1.02; in assay [16], 0.577; in [17] it was -1.61 (inactive); in [18] it was 0.815; in [19], -0.146. Besides, the z-score in assay [20] is 1 (inactive). In [2], this molecule had a composite z-score of -0.278.

In the case of `C=CCOC(=O)[C@H]1[C@@H]2C(=O)O[C@@H](c3ccccc3)[C@@H](c3ccccc3)N2[C@@H](c2ccc(OCCOC(=O)[C@H]3C[C@H]4C(=O)N5CCC[C@H]5C(=O)N4[C@H]3c3cccc(OCCO)c3)cc2)[C@]12C(=O)Nc1ccc(I)cc12`, the z-score in [1] is -0.709 (inactive); in assay [3], 0.491 (inactive); in assay [4], 0.641 (inactive); in assay [5], -2.53 (inactive); in assay [6], 0.131 (inactive); in assay [7], -0.0041. In addition, the z-score is -0.669 (inactive) in assay [8]; 0.165 (inactive) in [9]; 0.261 in assay [10]; -0.0113 in [11]; 0.199 in assay [12]; 0.144 in [13]. The z-score is 0.817 in [14]; -0.452 in assay [15]; -0.0589 in [16]; -0.518 (inactive) in assay [17]; -0.855 in [18]; -0.122 in assay [19]. In assay [20], the z-score is 0.9 (inactive). In [2], this molecule registered a composite z-score of 1.72.

Take `C[C@H](c1ccccc1)N1C(=O)[C@H]2[C@@H]3C(=CC[C@H]2C1=O)C(=O)[C@H]1O[C@H]1[C@H]3O`: the z-score was 0.0931 (inactive) in [1]; -0.564 (inactive) in assay [3]; -0.0275 (inactive) in [4]; 0.163 (inactive) in [5]; -0.0165 (inactive) in assay [6]; -0.836 in assay [7]. For the same molecule, the z-score is -0.76 (inactive) in [8]; -0.156 (inactive) in [9]; 1.13 in assay [10]; -1.86 in assay [11]; 0.265 in [12]; -4.46 in assay [13]. Besides, the z-score was -3.11 in assay [14]; -3.94 in assay [15]; 1.02 in assay [16]; 1.02 (inactive) in [17]; -1.03 in assay [18]; -2.92 in assay [19]. Moreover, the z-score in [20] was -2.16 (inactive). The composite z-score in [2] was -0.239.

As to `CC(=O)OC[C@H]1O[C@@H](ON=C[C@@H](C)[C@H](OCc2ccccc2)C(C)C)[C@H](OC(C)=O)[C@@H](OC(C)=O)[C@@H]1OC(C)=O`, the z-score was 0.319 (inactive) in [1]; 0.857 (inactive) in assay [3]; 0.536 (inactive) in assay [4]; 1.04 (inactive) in assay [5]; 0.22 (inactive) in assay [6]; 0.761 in assay [7]. Also, the z-score was -0.72 (inactive) in assay [8]; 0.404 (inactive) in assay [9]; -0.856 in assay [10]; 0.605 in assay [11]; -0.466 in [12]; 0.471 in assay [13]. Moreover, the z-score in [14] is 0.614; in assay [15] it was 0.048; in [16] it was -0.148; in [17], 0.0097 (inactive); in assay [18], 0.386; in assay [19], -0.863. Besides, the z-score in assay [20] was -1.23 (inactive). The composite z-score in [2] came out at 0.113.
